Assay results published in PubChem BioAssay (Tox21).
Results filed as inconclusive are left out. Calls of active or inactive are those of the source. The call rests on the fitted dose curve; in most records, active means well fitted curve in the direction sought with a large enough effect in the repeat runs; inconclusive means weak or mixed curves; inactive means no such curve, though single readings can be large; an effect the other way counts as inactive or inconclusive.

What was measured:
[1] = A CellTox Green Cytotoxicity Assay to monitor cytotoxicity in HEK293 cells - 8 hour (AID 1224884); further: nearly all actives have a fitted effect of over 35% in size; further: potency means the concentration at half of the fitted maximal effect
Procedure, shortened: (§1)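 Fluorescence intensity, read at 0, 8, 16, 24, 32 and 40 h of compound treatment, reflected dye binding to DNA of dead HEK293 cells; compounds (23 nL, DMSO) were added 5 h after plating cells with reagent.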

[2] = qHTS RealTime-Glo MT Cell Viability Assay in HepG2 cells - 16 hour (AID 1224885); further: nearly all actives have a fitted effect of over 50% in size
Procedure, shortened: (§2)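 qHTS, HepG2, 600 cells/well, RealTime-Glo (NanoLuc + prosubstrate) added with cells; 5 h preincubation; DMSO compound addition; 37 C; luminescence at 0/8/16/24/32/40 h.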

[3] = A CellTox Green Cytotoxicity Assay to monitor cytotoxicity in HEK293 cells - 16 hour (AID 1224888); further: nearly all actives have a fitted effect of over 35% in size; further: potency means the concentration at half of the fitted maximal effect
Procedure, shortened: as §1

[4] = qHTS RealTime-Glo MT Cell Viability Assay in HepG2 cells - 0 hour (AID 1224889); further: nearly all actives have a fitted effect of over 50% in size; further: potency means the concentration at half of the fitted maximal effect
Procedure, shortened: as §2

[5] = A CellTox Green Cytotoxicity Assay to monitor cytotoxicity in HepG2 cells - 8 hour (AID 1224890); further: nearly all actives have a fitted effect of over 45% in size; further: potency means the concentration at half of the fitted maximal effect
Procedure, shortened: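 Using 1536-well format, dye-containing HepG2 suspension was seeded, allowed 5 h at 37 C/5% CO2, dosed by pintool with compounds, positive and negative controls, and imaged for fluorescence across 40 h.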

[6] = qHTS assay to identify small molecule antagonists of the androgen receptor (AR) signaling pathway using the MDA cell line in the presence of 0.5 nM R1881 - cell viability counter screen (AID 1259242); further: nearly all actives have a fitted effect of over 45% in size; further: potency means the concentration at half of the fitted maximal effect
Procedure, shortened: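 Viability of MDA-kb2 cells was multiplexed with the luciferase AR readout; after 16 hr with compounds and R1881 at 0.5 nM final, CellTiter-Fluor fluorescence was recorded.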

[7] = qHTS RealTime-Glo MT Cell Viability Assay in HEK293 cells - 24 hour (AID 1224886); further: nearly all actives have a fitted effect of over 50% in size; further: potency means the concentration at half of the fitted maximal effect; on activity change, negative = cytotoxicity: top concentration of the series differs between compounds
Procedure, shortened: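 Assay medium contained NanoLuc luciferase plus cell-permeant prosubstrate, added with HEK293 cells at 600 cells/well. After 5 h at 37 C/5% CO2 compounds were added; plates stayed at 37 C for 40 h with serial luminescence reads.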

[8] = qHTS RealTime-Glo MT Cell Viability Assay in HEK293 cells - 8 hour (AID 1224887); further: nearly all actives have a fitted effect of over 50% in size; further: potency means the concentration at half of the fitted maximal effect; on activity change, negative = cytotoxicity: top concentration of the series differs between compounds
Procedure, shortened: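 Viable HEK293 cells reduce a cell-permeant prosubstrate; the product diffuses out and is consumed by NanoLuc in the medium to give light. Compounds went in after a 5 h incubation and plates were read over the treatment course.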

[9] = qHTS assay to identify small molecule antagonists of the estrogen receptor alpha (ER-alpha) signaling pathway using the BG1 cell line in the presence of 0.1 nM 17-beta-estradiol - cell viability counter screen (AID 1259241); further: nearly all actives have a fitted effect of over 40% in size
Procedure, shortened: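 Following 5 days in phenol red-free medium with charcoal-stripped serum, VM7Luc4E2 cells received test compounds alongside 0.1 nM 17beta-estradiol (final) at 37C for 22 hr. Live cells were then quantified via protease-substrate fluorescence.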

[10] = biological target: Androgen receptor (Homo sapiens) (UniProt P10275); test: qHTS assay to identify small molecule antagonists of the androgen receptor (AR) signaling pathway using the MDA cell line in the presence of 0.5 nM R1881 (AID 1259243); further: nearly all actives have a fitted effect of over 50% in size; further: potency means the concentration at half of the fitted maximal effect
Procedure, shortened: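 Reporter cells cultured without CO2 receive test chemicals, then 0.5 nM R1881 final; after 16 hr at 37C, ONE-Glo is added and light output recorded.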
On the % scale 0 is the no-effect control and ±100 the full control effect.

Sequence of Androgen receptor (Homo sapiens) (P10275 whole entry, looked up): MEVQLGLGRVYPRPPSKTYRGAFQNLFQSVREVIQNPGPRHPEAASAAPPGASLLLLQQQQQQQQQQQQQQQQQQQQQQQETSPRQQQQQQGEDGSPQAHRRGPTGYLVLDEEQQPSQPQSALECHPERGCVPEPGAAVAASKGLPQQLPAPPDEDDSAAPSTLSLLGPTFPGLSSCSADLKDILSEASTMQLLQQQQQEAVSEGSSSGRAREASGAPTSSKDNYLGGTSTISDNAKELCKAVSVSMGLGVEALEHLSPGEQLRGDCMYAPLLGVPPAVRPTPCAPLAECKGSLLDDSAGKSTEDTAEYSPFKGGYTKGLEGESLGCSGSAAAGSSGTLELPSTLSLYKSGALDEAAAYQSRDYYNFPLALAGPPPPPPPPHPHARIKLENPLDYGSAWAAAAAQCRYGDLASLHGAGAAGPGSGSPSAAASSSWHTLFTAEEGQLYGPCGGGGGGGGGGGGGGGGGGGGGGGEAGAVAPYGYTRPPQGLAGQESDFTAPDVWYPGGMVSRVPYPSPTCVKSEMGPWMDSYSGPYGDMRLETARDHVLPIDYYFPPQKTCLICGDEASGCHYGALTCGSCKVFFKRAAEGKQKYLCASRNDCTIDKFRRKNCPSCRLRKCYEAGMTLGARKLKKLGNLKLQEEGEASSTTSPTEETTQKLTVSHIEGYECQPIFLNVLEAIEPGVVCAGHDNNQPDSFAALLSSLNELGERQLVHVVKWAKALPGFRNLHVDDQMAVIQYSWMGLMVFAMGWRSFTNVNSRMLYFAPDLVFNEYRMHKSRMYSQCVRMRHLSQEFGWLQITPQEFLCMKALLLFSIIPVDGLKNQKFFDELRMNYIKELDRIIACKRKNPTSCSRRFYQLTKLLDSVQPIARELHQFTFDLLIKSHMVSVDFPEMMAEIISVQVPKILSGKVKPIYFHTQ

O=C1OC(=O)c2ccc3c4c(ccc1c24)C(=O)OC3=O
inactive: Potency [1] | Potency [2] | Potency [3] | Potency [4] | Potency [5] | Potency [6]

CN(C)c1ccc(N=Nc2ccccc2C(=O)O)cc1
inactive: Potency [1] | Potency [7] | Potency [8] | Potency [3] | Potency [4] | Potency [5] | Potency [9]

CCOCN(C(=O)CS(=O)(=O)O)c1c(C)cccc1CC
inactive: Potency [1] | Potency [7] | Potency [8] | Potency [3] | Potency [4] | Potency [5] | Potency [9] | Potency [6]

CNC(=O)c1cc(Oc2ccc(NC(=O)Nc3ccc(Cl)c(C(F)(F)F)c3)cc2)ccn1
inactive: Potency [1] | Potency [3] | Potency [4] | Potency [5]
active: Potency [7] 3.38 µM | Potency [8] 4.25 µM | Potency [6] 26.6 µM

COc1cc(C(C)C)c2c(c1)S(=O)(=O)N(COc1cc(=O)n3cccc(OCCN4CCCCC4)c3n1)C2=O
inactive: cytotoxicity increase [1] -6.14% [at 15.8 µM] | activity change, negative = cytotoxic [2] -16.4% [at 15.8 µM] | activity change, negative = cytotoxicity [4] -4.58% [at 15.8 µM] | cytotoxicity increase [5] 14.9% [at 15.8 µM] | activity change, negative = cytotoxicity [9] -4.33% [at 19 µM] | viability change, negative = cytotoxic [6] -2.69% [at 19 µM] | activity, negative = inhibition [10] -16.6% [at 19 µM]

Cc1cc(C)c(C=O)c(C)c1
inactive: Potency [1] | Potency [2] | Potency [3] | Potency [4] | Potency [9] | Potency [6]

CCCCN(CCCC)CCC(O)c1cc2c(Cl)cc(Cl)cc2c2cc(C(F)(F)F)ccc12 (stereo not given)
inactive: Potency [1] | Potency [7] | Potency [8] | Potency [3] | Potency [4] | Potency [5] | Potency [9]

Oc1ccc(-c2ccccc2)c(Cl)c1
active: Potency [10] 1.93 µM
inactive: Potency [1] | Potency [2] | Potency [4] | Potency [6]

CCOB(OCC)OCC
inactive: Potency [1] | Potency [2] | Potency [3] | Potency [4] | Potency [5] | Potency [9] | Potency [6] | Potency [10]

c1cc(OCC2CO2)cc(OCC2CO2)c1 (stereo not given)
inactive: Potency [1] | Potency [8] | Potency [3] | Potency [4] | Potency [5] | Potency [9] | Potency [6]
active: Potency [7] 24.4 µM | Potency [10] 48.2 µM

C=CC(=O)OCC(O)COc1ccccc1 (stereo not given)
inactive: Potency [1] | Potency [7] | Potency [8] | Potency [3] | Potency [4] | Potency [5] | Potency [9] | Potency [6]

Nc1ncnc2c1ncn2[C@@H]1O[C@H](COP(=O)(O)O)[C@@H](O)[C@H]1O
inactive: Potency [1] | Potency [7] | Potency [8] | Potency [3] | Potency [5] | Potency [6]

C[C@]12CC[C@H]3C(=CCc4cc(O)ccc43)[C@@H]1CCC2=O
inactive: Potency [1] | Potency [8] | Potency [3] | Potency [4] | Potency [5] | Potency [9] | Potency [6]
active: Potency [7] 43.6 µM

O=C(Nc1ccc(Cl)cc1)Nc1ccc(Cl)c(C(F)(F)F)c1
active: Potency [7] 5.35 µM | Potency [6] 11.9 µM
inactive: Potency [1] | Potency [3] | Potency [4] | Potency [5] | Potency [9]

Cc1nc(Nc2ncc(C(=O)Nc3c(C)cccc3Cl)s2)cc(N2CCN(CCO)CC2)n1
active: Potency [7] 30.1 µM | Potency [4] 23.9 µM
inactive: Potency [1] | Potency [3] | Potency [5] | Potency [6]

COC(=O)C1=C(C)NC(C)=C(C(=O)OCCCN2CCC(c3ccccc3)(c3ccccc3)CC2)C1c1cccc([N+](=O)[O-])c1 (stereo not given)
active: Potency [7] 10.7 µM | Potency [10] 21.1 µM
inactive: Potency [1] | Potency [3] | Potency [4] | Potency [5]

Cc1ccc(-n2[nH]c(C)c(N=Nc3cccc(-c4cccc(C(=O)O)c4)c3O)c2=O)cc1C
inactive: Potency [1] | Potency [8] | Potency [3] | Potency [4] | Potency [5] | Potency [10]

CC(C(O)c1ccccc1)N(C)CCOC(c1ccccc1)c1ccccc1 (stereo not given)
active: Potency [7] 21.3 µM | Potency [5] 26.8 µM | Potency [6] 29.8 µM
inactive: Potency [1] | Potency [9]

O=C1c2c(O)ccc(O)c2C(=O)c2c(NCCNCCO)ccc(NCCNCCO)c21
active: Potency [7] 0.0601 µM | Potency [6] 21.1 µM
inactive: Potency [1] | Potency [3] | Potency [4] | Potency [5]

C[C@@]12C(=O)OC(=O)[C@]1(C)C1CCC2O1
active: Potency [7] 6.74 µM | Potency [5] 23.9 µM
inactive: Potency [1] | Potency [3] | Potency [4]

C=CC(=O)OCCC#N
inactive: Potency [1] | Potency [8] | Potency [3] | Potency [4] | Potency [5] | Potency [6] | Potency [10]

CCC(=O)CC(C)CC (stereo not given)
inactive: cytotoxicity increase [1] 19.1% [at 0.29 µM] | activity change, negative = cytotoxicity [7] -3.03% [at 0.29 µM] | activity change, negative = cytotoxicity [8] 3.45% [at 0.29 µM] | activity change, negative = cytotoxicity [4] 5.37% [at 0.29 µM] | cytotoxicity increase [5] 2.33% [at 0.29 µM] | activity change, negative = cytotoxicity [9] -17.1% [at 0.349 µM] | viability change, negative = cytotoxic [6] 2.57% [at 0.349 µM]

CCCC(=O)OCC(COC(=O)CCC)OC(=O)CCC
inactive: Potency [1] | Potency [7] | Potency [3] | Potency [4] | Potency [5] | Potency [6] | Potency [10]

C(=C/c1ccccc1)/c1ccccc1
inactive: Potency [1] | Potency [8] | Potency [3] | Potency [4] | Potency [5] | Potency [9] | Potency [6]

O=C1NC2CCCCN2C12CCN(CCCN1c3ccccc3CCc3ccc(Cl)cc31)CC2 (stereo not given)
active: Potency [7] 8.49 µM | Potency [8] 6.01 µM | Potency [6] 26.6 µM
inactive: Potency [1] | Potency [4]

C[n+]1c2cc(N)ccc2cc2ccc(N)cc21 (tested in a mixture with another compound)
inactive: Potency [4]
active: Potency [1] 23.9 µM | Potency [7] 9.52 µM | Potency [3] 23.9 µM | Potency [5] 23.9 µM | Potency [10] 13.3 µM

Cc1c(C)n(Cc2ccccc2)c2ccc(C(=O)OCCN(C)C)cc12
inactive: Potency [1] | Potency [8] | Potency [3] | Potency [4]

CCCCOC(=O)C(C)CC (stereo not given)
inactive: Potency [1] | Potency [7] | Potency [3] | Potency [4] | Potency [5] | Potency [6]

CCCC(CC)CCCCCCCN (stereo not given)
active: Potency [1] 50.2 µM | Potency [7] 56.3 µM
inactive: Potency [5] | Potency [9] | Potency [6]

CCN(CC)CCNc1ccc(CO)c2sc3ccccc3c(=O)c12
inactive: Potency [1] | Potency [3] | Potency [4] | Potency [5]
active: Potency [7] 16.9 µM

CC(C)(C)c1cc(/C=C2\SC(=N)NC2=O)cc(C(C)(C)C)c1O
active: Potency [7] 49 µM | Potency [5] 49 µM
inactive: Potency [1] | Potency [4] | Potency [9] | Potency [6]

CCCCCCCCCC(=O)N(C)C
inactive: Potency [1] | Potency [7] | Potency [4] | Potency [5] | Potency [9] | Potency [6]

COc1cc(C=C2CCC/C(=C\c3ccc(O)c(OC)c3)C2=O)ccc1O
inactive: Potency [1] | Potency [3]
active: Potency [7] 23.9 µM | Potency [8] 2.39 µM | Potency [10] 9.44 µM

CN(C)CCCN1c2ccccc2Sc2ccc(C(F)(F)F)cc21
inactive: Potency [1] | Potency [9]
active: Potency [7] 21.3 µM | Potency [8] 21.3 µM

CCc1ccc(O)c(C(C)(C)C)c1
active: Potency [5] 43.6 µM
inactive: Potency [1] | Potency [8] | Potency [3] | Potency [4] | Potency [9] | Potency [6]

Clc1ccc(C(Cn2ccnc2)OCc2ccsc2Cl)c(Cl)c1 (stereo not given)
active: Potency [7] 15.1 µM
inactive: Potency [1] | Potency [3] | Potency [4] | Potency [5] | Potency [9] | Potency [6]

CC(O)C#CC(C)O (stereo not given)
inactive: Potency [1] | Potency [8] | Potency [3] | Potency [4] | Potency [5] | Potency [6]

OCCCS
inactive: Potency [1] | Potency [7] | Potency [8] | Potency [4] | Potency [5] | Potency [6] | Potency [10]
